Data as given in article PMC4336329 (PLoS ONE, 2015).
About 14,000 (4.5%) of roughly 310,000 compounds showed an effect of 50% or more. The effect is printed as a negative number. For the sample, strong results were picked, then their nearest neighbours and some compounds at random.

What follows are compounds tested against human ether-à-go-go-related gene (hERG) potassium channel (human, UniProt Q12809) (assay: primary screen, population patch clamp on CHO cells stably expressing hERG; higher = less effect of the substance).
human ether-à-go-go-related gene (hERG) potassium channel, sequence (Q12809 whole entry, looked up): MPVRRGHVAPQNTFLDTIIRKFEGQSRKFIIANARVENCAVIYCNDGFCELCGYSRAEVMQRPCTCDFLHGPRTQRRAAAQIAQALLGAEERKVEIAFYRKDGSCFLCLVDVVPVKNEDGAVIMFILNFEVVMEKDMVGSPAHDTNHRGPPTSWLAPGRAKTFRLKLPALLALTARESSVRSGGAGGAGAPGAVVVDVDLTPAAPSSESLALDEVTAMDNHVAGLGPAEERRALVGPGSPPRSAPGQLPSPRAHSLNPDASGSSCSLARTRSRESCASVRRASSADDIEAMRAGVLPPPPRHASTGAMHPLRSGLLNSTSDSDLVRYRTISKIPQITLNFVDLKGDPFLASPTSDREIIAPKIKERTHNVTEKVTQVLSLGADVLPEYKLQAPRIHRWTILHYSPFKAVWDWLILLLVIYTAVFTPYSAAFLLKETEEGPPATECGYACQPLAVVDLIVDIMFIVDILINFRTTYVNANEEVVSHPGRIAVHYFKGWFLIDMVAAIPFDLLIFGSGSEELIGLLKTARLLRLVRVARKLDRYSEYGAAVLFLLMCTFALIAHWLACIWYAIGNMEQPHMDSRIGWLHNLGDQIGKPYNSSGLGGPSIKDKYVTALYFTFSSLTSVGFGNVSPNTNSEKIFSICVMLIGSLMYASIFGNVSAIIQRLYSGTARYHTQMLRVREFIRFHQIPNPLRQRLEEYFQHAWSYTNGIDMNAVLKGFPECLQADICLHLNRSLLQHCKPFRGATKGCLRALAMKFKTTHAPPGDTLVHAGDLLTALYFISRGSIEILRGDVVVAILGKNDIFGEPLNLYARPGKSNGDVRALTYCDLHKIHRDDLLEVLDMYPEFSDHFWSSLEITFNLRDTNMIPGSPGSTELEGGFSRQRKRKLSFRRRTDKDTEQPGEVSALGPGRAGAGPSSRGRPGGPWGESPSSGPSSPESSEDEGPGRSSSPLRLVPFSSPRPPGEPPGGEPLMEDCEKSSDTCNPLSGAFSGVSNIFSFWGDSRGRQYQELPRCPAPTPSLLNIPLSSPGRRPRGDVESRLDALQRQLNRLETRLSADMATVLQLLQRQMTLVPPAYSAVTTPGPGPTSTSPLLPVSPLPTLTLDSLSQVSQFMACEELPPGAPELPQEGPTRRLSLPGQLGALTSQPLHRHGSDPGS
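Further: peak tail current of the secondary pulse compared with the same well before compound.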

| SMILES | hERG current change (%, negative = inhibition) at 10uM [%] |
| --- | --- |
| COc1ccc(N2CCN(C(=O)CSc3ccccc3)CC2)cc1 | 4.44 |
| Cn1cc(Br)c(C(=O)Nc2c(F)c(F)c(F)c(F)c2F)n1 | -6.6 |
| CCn1cc(/C=N\NC(=O)Cc2ccc([N+](=O)[O-])cc2)c(C)n1 | -25.1 |
| O=C(O)CCCCCN1C(=O)C(O)=C(C(=O)/C=C/c2ccccc2)C1c1ccc2c(c1)OCO2 (centres unmarked) | 1.89 |
| O=C(CSc1nc2ccccc2s1)Nc1ncccn1 | 13.4 |
| COCCN=c1scc(-c2cccs2)n1/N=C/c1ccc(O)c(O)c1O | 6.24 |
| CC(C)=CCN1CCN(Cc2cnc(-c3ccccc3)s2)CC1CCO (centres unmarked) | -49.2 |
| Cc1cc(Br)c(NC(=O)Cn2c([N+](=O)[O-])cnc2C)cc1C | 4.01 |
| CCOc1ccc(-n2c(Cc3ccccc3)nnc2SCc2c(C)noc2C)cc1 | -74.1 |
| Cc1ccc2cc(CNC(C)C)c(=O)[nH]c2c1 | -9.38 |
| CC(C)c1cc(C(=O)O)n[nH]1 | 20.3 |
| Cc1csc(NC(=O)CSc2nnc(-c3cccs3)n2C)n1 | -60.5 |
| CC(C)CN1CCC(=O)N([C@H](CSc2ccc(Br)cc2)c2ccccc2)CC1 | -63.9 |
| CC(C)(C)[C@@H]1CCC(=O)N(CC[C@H](Sc2ccccc2)c2ccccc2)CC1 | 17.1 |
| C#Cc1ccc(C(=O)NCc2ccc(N3CCCC3=O)cc2)cc1 | 20.2 |
| Cc1cc(C)nc(SC2CCOC2=O)n1 (centres unmarked) | 0.669 |
| Cc1ccc(NC(=S)N2CCC(O)CC2)c(C)c1 | 16.3 |
| N#CCSc1nnc(-c2ccccc2O)n1Cc1ccccc1 | 5.13 |
| O=S(=O)(c1ccccc1C(F)(F)F)N1CCC(n2cnc3ccccc32)CC1 | -60.5 |
| CC[C@@H]1C(=O)OC[C@@H]1CC1=CN=C[NH+]1C.O=[N+]([O-])[O-] | 15.7 |
